# Data as given in PubChem BioAssay (NCI).
# The panel holds about 79,000 compounds, 15% with a hit somewhere; the sample as a whole holds those more often. A number with no mark means an inactive call. Activity calls are given as the source filed them. No stated cut-off is given here; in the data, active means growth inhibition above about 70%; inactive means the rest.
# What was measured:
# [1] = NCI Yeast Anticancer Drug Screen. Data for the rad52 strain (AID 147);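 further: 0% = growth of vehicle-treated control cultures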; conditions: S. cerevisiae rad52 mutant growth inhibition, hits give high values
# Method in brief: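 Measured: yeast growth inhibition. System: strain with a defined DNA damage repair alteration. Reference: vehicle-treated control cultures.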
# [2] = NCI Yeast Anticancer Drug Screen. Data for the wt1 strain (AID 149);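 further: 0% = growth of vehicle-treated wt1 cultures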; conditions: S. cerevisiae wt1 strain (SPY 50644) growth inhibition, hits give high values
# Method in brief: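 Each compound is tested on wt1 yeast and the loss of growth versus vehicle gives the inhibition value.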
# [3] = NCI Yeast Anticancer Drug Screen. Data for the rad50EPP+ strain (AID 151);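 further: 0% = growth of vehicle-treated control cultures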; conditions: S. cerevisiae rad50 mutant strain, hits give high values
# Method in brief: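 One strain with a rad50 alteration (rad50EPP+) was compound-treated, its growth then compared to that of vehicle controls.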
# [4] = NCI Yeast Anticancer Drug Screen. Data for the rad50 strain (AID 155);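 further: 0% = growth of vehicle-only cultures of the same strain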; conditions: S. cerevisiae rad50 strain growth inhibition, hits give high values
# Method in brief: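 Vehicle-treated cultures provide the reference for the growth inhibition reported for compound-exposed, repair-deficient yeast.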
# [5] = NCI Yeast Anticancer Drug Screen. Data for the mec2-1 strain (AID 157); conditions: S. cerevisiae mec2-1 strain, hits give high values
# Method in brief: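 Test agents were screened against the mec2-1 yeast strain, with defined DNA repair or cell cycle alteration. Growth was scored as inhibition against vehicle-only controls.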
# [6] = NCI Yeast Anticancer Drug Screen. Data for the rad14 strain (AID 159);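 further: 0% = growth of vehicle-treated control cultures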; conditions: S. cerevisiae rad14 strain growth inhibition, hits give high values
# Method in brief: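 Inhibition of growth is reported for a repair-deficient yeast mutant following compound treatment, calculated relative to cultures that received vehicle.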
# [7] = NCI Yeast Anticancer Drug Screen. Data for the sgs1 mgt1 strain (AID 161);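 further: 0% = growth of cultures given vehicle only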; conditions: S. cerevisiae sgs1 mgt1 strain, hits give high values
# Method in brief: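 Mutant yeast exposed to compound; growth scored against vehicle-only wells.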
# [8] = NCI Yeast Anticancer Drug Screen. Data for the CLN2oe strain (AID 163);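 further: 0% = growth of vehicle-only control cultures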; conditions: S. cerevisiae CLN2oe strain, hits give high values
# Method in brief: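 Here, growth inhibition in a cell-cycle-altered yeast strain after compound exposure was quantified against vehicle control growth.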
# [9] = NCI Yeast Anticancer Drug Screen. Data for the cln2 rad14 strain (AID 165);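 further: 0% = growth equal to vehicle treated cultures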; conditions: S. cerevisiae cln2 rad14 strain, hits give high values
# Method in brief: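 Growth of compound-exposed yeast (cln2 rad14 genotype) measured and expressed as inhibition relative to vehicle.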
# [10] = NCI Yeast Anticancer Drug Screen. Data for the bub3 strain (AID 167); conditions: S. cerevisiae bub3 mutant strain, hits give high values
# Method in brief: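 Mutant yeast screening strain plus compound; vehicle-treated cultures serve as the 0% inhibition reference.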
# [11] = NCI Yeast Anticancer Drug Screen. Data for the wt2 strain (AID 169); conditions: S. cerevisiae wt2 strain growth inhibition, hits give high values
# Method in brief: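 Genetically defined yeast strains from a DNA-repair/cell-cycle panel were used. Compound-exposed yeast growth was measured, and the inhibition was calculated relative to vehicle treatment.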
# [12] = NCI Yeast Anticancer Drug Screen. Data for the mlh1 strain (AID 171);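 further: 0% = growth of vehicle-treated control cultures of the same strain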; conditions: S. cerevisiae mlh1 strain growth inhibition, hits give high values
# Method in brief: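 Here the genetically defined yeast mutant is grown with each compound, and the extent to which its growth falls below that of vehicle-exposed cells is reported.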
# [13] = NCI Yeast Anticancer Drug Screen. Data for the sgs1 strain (AID 173);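 further: 0% = growth of vehicle-only control cultures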; conditions: S. cerevisiae sgs1 mutant, hits give high values
# Method in brief: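 Relative growth inhibition, referenced to vehicle, was determined in a yeast strain with a defined alteration affecting DNA damage repair or cell cycle control after compound exposure.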
# [14] = NCI Yeast Anticancer Drug Screen. Data for the mlh1 rad18 strain (AID 175); conditions: S. cerevisiae mlh1 rad18 strain growth inhibition, hits give high values
# Method in brief: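 In this whole-cell yeast screen, a strain with altered DNA damage repair is challenged with compound, and its growth is measured against matched vehicle-treated controls.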
# [15] = NCI Yeast Anticancer Drug Screen. Data for the rad18 strain (AID 177); conditions: S. cerevisiae rad18 mutant growth inhibition, hits give high values
# Method in brief: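 Screen uses a yeast strain with a defined lesion in DNA damage repair; compound effect is read as loss of growth compared to untreated vehicle cultures.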
# [16] = at 5.0 µM (retest, dose inferred, filed as 0.5)
# [17] = at 50.0 µM (retest, dose inferred, filed as 5.0)
smiles,measurement,setting,value
CCCCCCCCCCCCCCCCNC(=O)/C(=C\c1ccc(Cl)c(Cl)c1)NC(=O)c1ccccc1,growth inhibition,[1]; at 1.2 µM,21%
same,growth inhibition,[1]; at 3.7 µM,8%
same,growth inhibition,[1]; at 11.0 µM,18%
same,growth inhibition,[1]; at 33.0 µM,11%
same,growth inhibition,[1]; at 100.0 µM,77% (active)
same,growth inhibition,[2]; at 1.2 µM,-41%
same,growth inhibition,[2]; at 3.7 µM,-2%
same,growth inhibition,[2]; at 11.0 µM,-4%
same,growth inhibition,[2]; at 33.0 µM,-6%
same,growth inhibition,[2]; at 100.0 µM,9%
same,growth inhibition,[3]; at 1.2 µM,2%
same,growth inhibition,[3]; at 3.7 µM,6%
same,growth inhibition,[3]; at 11.0 µM,6%
same,growth inhibition,[3]; at 33.0 µM,34%
same,growth inhibition,[3]; at 100.0 µM,74% (active)
same,growth inhibition,[4]; at 1.2 µM,-2%
same,growth inhibition,[4]; at 3.7 µM,0%
same,growth inhibition,[4]; [16],14%
same,growth inhibition,[4]; at 11.0 µM,-2%
same,growth inhibition,[4]; at 33.0 µM,-4%
same,growth inhibition,[4]; [17],75% (active)
same,growth inhibition,[4]; at 50.0 µM,93.2% (active)
same,growth inhibition,[4]; at 100.0 µM,49%
same,growth inhibition,[5]; at 1.2 µM,11%
same,growth inhibition,[5]; at 3.7 µM,-5%
same,growth inhibition,[5]; [16],8%
same,growth inhibition,[5]; at 11.0 µM,-7%
same,growth inhibition,[5]; at 33.0 µM,-2%
same,growth inhibition,[5]; [17],29%
same,growth inhibition,[5]; at 50.0 µM,94.2% (active)
same,growth inhibition,[5]; at 100.0 µM,33%
same,growth inhibition,[6]; at 1.2 µM,-1%
same,growth inhibition,[6]; at 3.7 µM,0%
same,growth inhibition,[6]; at 11.0 µM,-4%
same,growth inhibition,[6]; at 33.0 µM,4%
same,growth inhibition,[6]; at 100.0 µM,43%
same,growth inhibition,[7]; [16],-5%
same,growth inhibition,[7]; [17],13%
same,growth inhibition,[7]; at 50.0 µM,55%
same,growth inhibition,[8]; at 1.2 µM,-11%
same,growth inhibition,[8]; at 3.7 µM,-7%
same,growth inhibition,[8]; at 11.0 µM,-6%
same,growth inhibition,[8]; at 33.0 µM,-13%
same,growth inhibition,[8]; at 100.0 µM,52%
same,growth inhibition,[9]; [16],46%
same,growth inhibition,[9]; [17],-10%
same,growth inhibition,[9]; at 50.0 µM,59.2%
same,growth inhibition,[10]; at 1.2 µM,-3%
same,growth inhibition,[10]; at 3.7 µM,-4%
same,growth inhibition,[10]; [16],3%
same,growth inhibition,[10]; at 11.0 µM,-6%
same,growth inhibition,[10]; at 33.0 µM,-7%
same,growth inhibition,[10]; [17],43%
same,growth inhibition,[10]; at 50.0 µM,88.8% (active)
same,growth inhibition,[10]; at 100.0 µM,87% (active)
same,growth inhibition,[11]; at 1.2 µM,0%
same,growth inhibition,[11]; at 3.7 µM,1%
same,growth inhibition,[11]; at 11.0 µM,0%
same,growth inhibition,[11]; at 33.0 µM,5%
same,growth inhibition,[11]; at 100.0 µM,69%
same,growth inhibition,[12]; at 1.2 µM,0%
same,growth inhibition,[12]; at 3.7 µM,-1%
same,growth inhibition,[12]; at 11.0 µM,-3%
same,growth inhibition,[12]; at 33.0 µM,-5%
same,growth inhibition,[12]; at 100.0 µM,47%
same,growth inhibition,[13]; at 1.2 µM,2%
same,growth inhibition,[13]; at 3.7 µM,5%
same,growth inhibition,[13]; at 11.0 µM,5%
same,growth inhibition,[13]; at 33.0 µM,14%
same,growth inhibition,[13]; at 100.0 µM,49%
same,growth inhibition,[14]; [16],10%
same,growth inhibition,[14]; [17],31%
same,growth inhibition,[14]; at 50.0 µM,89.2% (active)
same,growth inhibition,[15]; at 1.2 µM,7%
same,growth inhibition,[15]; at 3.7 µM,7%
same,growth inhibition,[15]; at 11.0 µM,26%
same,growth inhibition,[15]; at 33.0 µM,24%
same,growth inhibition,[15]; at 100.0 µM,67%
COc1cc(N(C)C)ccc1/C=C\c1ccnc2ccccc12,growth inhibition,[1]; at 1.2 µM,-5%
same,growth inhibition,[1]; at 3.7 µM,-7%
same,growth inhibition,[1]; at 11.0 µM,-6%
same,growth inhibition,[1]; at 33.0 µM,-5%
same,growth inhibition,[1]; at 100.0 µM,-10%
same,growth inhibition,[2]; at 1.2 µM,-5%
same,growth inhibition,[2]; at 3.7 µM,-7%
same,growth inhibition,[2]; at 11.0 µM,-7%
same,growth inhibition,[2]; at 33.0 µM,-9%
same,growth inhibition,[2]; at 100.0 µM,-7%
same,growth inhibition,[3]; at 1.2 µM,-2%
same,growth inhibition,[3]; at 3.7 µM,-2%
same,growth inhibition,[3]; at 11.0 µM,10%
same,growth inhibition,[3]; at 33.0 µM,16%
same,growth inhibition,[3]; at 100.0 µM,12%
same,growth inhibition,[4]; at 1.2 µM,-5%
same,growth inhibition,[4]; at 3.7 µM,-7%
same,growth inhibition,[4]; [16],-10%
same,growth inhibition,[4]; at 11.0 µM,-3%
same,growth inhibition,[4]; at 33.0 µM,-1%
same,growth inhibition,[4]; [17],-10%
same,growth inhibition,[4]; at 50.0 µM,2.3%
same,growth inhibition,[4]; at 100.0 µM,1%
same,growth inhibition,[5]; at 1.2 µM,-4%
same,growth inhibition,[5]; at 3.7 µM,-7%
same,growth inhibition,[5]; [16],-11%
same,growth inhibition,[5]; at 11.0 µM,-8%
same,growth inhibition,[5]; at 33.0 µM,-4%
same,growth inhibition,[5]; [17],-19%
same,growth inhibition,[5]; at 50.0 µM,-8.75%
same,growth inhibition,[5]; at 100.0 µM,0%
same,growth inhibition,[6]; at 1.2 µM,-5%
same,growth inhibition,[6]; at 3.7 µM,-4%
same,growth inhibition,[6]; at 11.0 µM,0%
same,growth inhibition,[6]; at 33.0 µM,6%
same,growth inhibition,[6]; at 100.0 µM,37%
same,growth inhibition,[7]; [16],0%
same,growth inhibition,[7]; [17],64%
same,growth inhibition,[7]; at 50.0 µM,-4.05%
same,growth inhibition,[8]; at 1.2 µM,-11%
same,growth inhibition,[8]; at 3.7 µM,-13%
same,growth inhibition,[8]; at 11.0 µM,-18%
same,growth inhibition,[8]; at 33.0 µM,-15%
same,growth inhibition,[8]; at 100.0 µM,-9%
same,growth inhibition,[9]; [16],-17%
same,growth inhibition,[9]; [17],-13%
same,growth inhibition,[9]; at 50.0 µM,-3.5%
same,growth inhibition,[10]; at 1.2 µM,-5%
same,growth inhibition,[10]; at 3.7 µM,-11%
same,growth inhibition,[10]; [16],-14%
same,growth inhibition,[10]; at 11.0 µM,-14%
same,growth inhibition,[10]; at 33.0 µM,-10%
same,growth inhibition,[10]; [17],-3%
same,growth inhibition,[10]; at 50.0 µM,-5.95%
same,growth inhibition,[10]; at 100.0 µM,4%
same,growth inhibition,[11]; at 1.2 µM,-4%
same,growth inhibition,[11]; at 3.7 µM,-7%
same,growth inhibition,[11]; at 11.0 µM,-4%
same,growth inhibition,[11]; at 33.0 µM,16%
same,growth inhibition,[11]; at 100.0 µM,31%
same,growth inhibition,[12]; at 1.2 µM,-1%
same,growth inhibition,[12]; at 3.7 µM,-6%
same,growth inhibition,[12]; at 11.0 µM,3%
same,growth inhibition,[12]; at 33.0 µM,22%
same,growth inhibition,[12]; at 100.0 µM,38%
same,growth inhibition,[13]; at 1.2 µM,-4%
same,growth inhibition,[13]; at 3.7 µM,-5%
same,growth inhibition,[13]; at 11.0 µM,10%
same,growth inhibition,[13]; at 33.0 µM,36%
same,growth inhibition,[13]; at 100.0 µM,45%
same,growth inhibition,[14]; [16],-8%
same,growth inhibition,[14]; [17],32%
same,growth inhibition,[14]; at 50.0 µM,2.15%
same,growth inhibition,[15]; at 1.2 µM,-4%
same,growth inhibition,[15]; at 3.7 µM,-2%
same,growth inhibition,[15]; at 11.0 µM,-1%
same,growth inhibition,[15]; at 33.0 µM,9%
same,growth inhibition,[15]; at 100.0 µM,14%
